Reference: PubChem BioAssay AID1159580 (chemical genetic matrix, 2015)
Hit rate of the full screen: of about 5,500 compounds, about 2,000 (36%) were called active. Not shown: some 18% with an inconclusive outcome. Cut-off read from the data, not from the text of the source: active = normalized growth mostly below about 0.91 (no sharp cut-off); inconclusive = no clear call, values can overlap the other calls; inactive = mostly above about 0.92. The list shows a part of the results.

Assay: chemical genetic growth profiling, strain panel (AID 1159580);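 note: tested at 20 µM; growth read once vehicle control cultures reached saturation at 30 °C; 1 = growth at the plate median or of vehicle wells; lower values mean less growth of the strain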
Conditions: S. cerevisiae deletion strains, growth OD

Measured: normalized growth

CN(C)CCOc1ccc(/C(=C(/CCCl)c2ccccc2)c2ccccc2)cc1
inactive: locus YNL183C, strain NPR1, stronger effect = lower value 0.85 | locus YPL256C, strain CLN2, stronger effect = lower value 0.835
active: locus YAL021C, strain ccr4, stronger effect = lower value 0.0628 | locus YAL026C, strain drs2, stronger effect = lower value 0.0599 | locus YAL030W, strain snc1, stronger effect = lower value 0.0605 | locus YBL061C, strain skt5, stronger effect = lower value 0.0647 | locus YBR009C, strain hhf1, stronger effect = lower value 0.0629 | locus YBR023C, strain chs3, stronger effect = lower value 0.0684 | locus YBR171W, strain sec66, stronger effect = lower value 0.1 | locus YBR231C, strain swc5, stronger effect = lower value 0.0672 | locus YBR279W, strain paf1, stronger effect = lower value 0.0678 | locus YCL011C, strain gbp2, stronger effect = lower value 0.0647 | locus YCL016C, strain dcc1, stronger effect = lower value 0.0711 | locus YCL061C, strain MRC1, stronger effect = lower value 0.107 | locus YCL069W, strain vba3, stronger effect = lower value 0.071 | locus YCR088W, strain abp1, stronger effect = lower value 0.0709 | locus YDL005C, strain med2, stronger effect = lower value 0.0725 | locus YDL040C, strain nat1, stronger effect = lower value 0.0985 | locus YDR001C, strain nth1, stronger effect = lower value 0.0873 | locus YDR069C, strain doa4, stronger effect = lower value 0.0653 | locus YDR137W, strain rgp1, stronger effect = lower value 0.0958 | locus YDR159W, strain sac3, stronger effect = lower value 0.0868 | locus YDR195W, strain ref2 0.126 | locus YDR297W, strain sur2, stronger effect = lower value 0.0624 | locus YDR334W, strain swr1, stronger effect = lower value 0.0691 | locus YDR335W, strain msn5, stronger effect = lower value 0.0647 | locus YDR392W, strain spt3, stronger effect = lower value 0.0935 | locus YEL003W, strain gim4, stronger effect = lower value 0.0736 | locus YEL037C, strain rad23, stronger effect = lower value 0.0691 | locus YEL061C, strain CIN8 (second series), stronger effect = lower value 0.0848 | locus YER015W, strain faa2, stronger effect = lower value 0.0621 | locus YER016W, strain bim1, stronger effect = lower value 0.0811 | locus YER111C, strain swi4, stronger effect = lower value 0.0861 | locus YER155C, strain BEM2 (second series), stronger effect = lower value 0.107 | locus YFR010W, strain ubp6, stronger effect = lower value 0.069 | locus YGL167C, strain pmr1, stronger effect = lower value 0.0724 | locus YGL173C, strain kem1, stronger effect = lower value 0.0697 | locus YGL227W, strain vid30, stronger effect = lower value 0.0851 | locus YGL240W, strain doc1, stronger effect = lower value 0.0984 | locus YGL253W, strain hxk2, stronger effect = lower value 0.0578 | locus YHR013C, strain ard1, stronger effect = lower value 0.111 | locus YHR027C, strain rpn1, stronger effect = lower value 0.063 | locus YHR030C, strain SLT2, stronger effect = lower value 0.711 | locus YHR079C, strain IRE1, stronger effect = lower value 0.837 | locus YHR142W, strain chs7, stronger effect = lower value 0.0764 | locus YJL092W, strain hpr5, stronger effect = lower value 0.0832 | locus YJL095W, strain BCK1 (second series), stronger effect = lower value 0.0582 | locus YJL095W, strain BCK1, stronger effect = lower value 0.648 | locus YJL115W, strain asf1, stronger effect = lower value 0.118 | locus YJL129C, strain trk1, stronger effect = lower value 0.0917 | locus YJL154C, strain vps35, stronger effect = lower value 0.0755 | locus YJL164C, strain tpk1, stronger effect = lower value 0.0629 | locus YJL166W, strain qcr8, stronger effect = lower value 0.0637 | locus YJL187C, strain SWE1, stronger effect = lower value 0.0638 | locus YJR066W, strain TOR1, stronger effect = lower value 0.819 | locus YKL160W, strain elf1, stronger effect = lower value 0.079 | locus YKR026C, strain gcn3, stronger effect = lower value 0.106 | locus YKR091W, strain srl3, stronger effect = lower value 0.0783 | locus YLL001W, strain dnm1, stronger effect = lower value 0.0676 | locus YLL026W, stronger effect = lower value 0.0624 | locus YLL041C, strain sdh2, stronger effect = lower value 0.0691 | locus YLR027C, strain aat2, stronger effect = lower value 0.0598 | locus YLR113W, strain HOG1, stronger effect = lower value 0.791 | locus YLR221C, strain rsa3, stronger effect = lower value 0.0691 | locus YLR258W, strain gsy2, stronger effect = lower value 0.0661 | locus YLR262C, strain YPT6 (second series), stronger effect = lower value 0.0861 | locus YLR320W, strain mms22, stronger effect = lower value 0.0789 | locus YLR342W, strain FKS1, stronger effect = lower value 0.0712 | locus YLR357W, strain rsc2, stronger effect = lower value 0.148 | locus YLR370C, strain arc18, stronger effect = lower value 0.0617 | locus YLR384C, strain iki3, stronger effect = lower value 0.078 | locus YML120C, strain ndi1, stronger effect = lower value 0.0751 | locus YMR058W, strain fet3, stronger effect = lower value 0.064 | locus YMR125W, strain sto1, stronger effect = lower value 0.0872 | locus YMR129W, stronger effect = lower value 0.0788 | locus YMR205C, strain PFK2, stronger effect = lower value 0.0858 | locus YMR231W, strain pep5, stronger effect = lower value 0.0638 | locus YNL071W, strain lat1, stronger effect = lower value 0.0628 | locus YNL209W, strain ssb2, stronger effect = lower value 0.0599 | locus YNL248C, strain rpa49, stronger effect = lower value 0.166 | locus YNL322C, strain KRE1 (second series), stronger effect = lower value 0.433 | locus YNR049C, strain mso1, stronger effect = lower value 0.0725 | locus YOR001W, strain rrp6, stronger effect = lower value 0.0831 | locus YOR070C, strain gyp1, stronger effect = lower value 0.0593 | locus YOR080W, strain dia2, stronger effect = lower value 0.0814 | locus YOR083W, strain WHI5, stronger effect = lower value 0.0673 | locus YOR106W, strain vam3, stronger effect = lower value 0.117 | locus YOR231W, strain MKK1, stronger effect = lower value 0.791 | locus YOR265W, strain rbl2, stronger effect = lower value 0.0684 | locus YOR270C, strain vph1, stronger effect = lower value 0.0918 | locus YOR290C, strain snf2, stronger effect = lower value 0.0929 | locus YPL051W, strain arl3, stronger effect = lower value 0.0673 | locus YPL078C, strain atp4, stronger effect = lower value 0.0865 | locus YPL106C, strain sse1, stronger effect = lower value 0.1 | locus YPL240C, strain hsp82, stronger effect = lower value 0.0664
